From PubChem BioAssay
TCR activator = activators of T cell receptors. Potency, µM (series often up to 9.22 µM), for the others: top-dose activation of IL-2 secretion, most hits filed as activators. AID 504894. primary human leukocytes, anti-CD3, IL-2 HTRF, 48 h. 330,000 tested, under 10 active; also: % of control where 0% means no effect
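HTRF read-out of IL-2 secretion: europium cryptate donor excited at 320nm, d2 acceptor emission at 665nm. Cells were primary human leukocytes incubated 48 hr with compounds and a-CD3 beads, supplying TCR signal only.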
BCR signal inh = inhibitors of chronic active B-cell receptor signaling. AID 493014. Potency, µM (doses to about 46.1 µM), inactives show top-dose activity change, negative = inhibition, most hits filed as inhibitors. ABC-DLBCL IkBa-CBG/CBR reporter, luminescence ratio, 4 h. 0.05% of 340,000 active; active = well fitted inhibition curve with a large enough effect in the signal ratio, with a control signal flat, not every such curve was filed as active; inconclusive = small, poorly fitted or top-dose-only effect, or effect the other way, or a change in a side signal; the % refers to the signal ratio;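 also: potency is read from the fitted curve at half-maximal effect; plate controls were basal doxycycline-induced cells for no effect and cells given 10 µM MG132 for full effect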
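TMD8 human ABC-DLBCL cells with doxycycline-inducible IκBα–green luciferase fusion and unfused red luciferase, in 0.5% FBS medium; compounds up to 46 uM, 4 h at 37C. Green/red luminescence ratio, filter-overlap corrected, fitted to concentration-response curves.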
a7 integrin act = activates integrin-mediated alleviation for muscular dystrophy | AID 624291 | Potency, µM (highest dose often 38.3 µM), without a hit: top-dose activation, most hits filed as activators | 0.064% of 350,000 active | alpha7betagal myoblasts, beta-gal FDG fluorescence, 48 h;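 also: potency is read from the fitted curve at half-maximal effect; 100% = response of the positive control SU9516; nearly all actives have a fitted effect of over 60% in size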
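Alpha7betagal+/- myoblasts (passage 13) were plated 16-24 hr, then exposed to compounds (1:260 dilution of DMSO stock) for 48 hours at 37C. After MPER lysis, β-galactosidase reporter activity was read as FDG fluorescence (ex 480/em 540) after 30 minutes.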
Giardia killer = kills Giardia lamblia. 0.15% of 340,000 active. activity change, % at 7.66 µM, hits read low. Giardia lamblia trophozoite viability; in the data active = activity change below about -80%; inconclusive = between about -30% and that limit;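 also: parasites exposed to compound for two days anaerobically before the ATP read; % is scaled to controls: 0 for no effect and ±100 for the full control effect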
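ATP-content bioluminescence gauges trophozoite survival. Cells (100/well) receive compound and incubate anaerobically for 48 hrs at 37 deg C; detection reagent follows for 15-30 min at room temperature.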
* hit, by the source's call; ? = inconclusive; . = no result given; [ ] = dose if it differs, or a comment. This is a sample that favours compounds with a hit; in the whole collection about 0.25% have one here. Unless noted, calls follow the shape of the dose curve; as a rule, active = well fitted curve in the direction sought with a large enough effect; inconclusive = small, poorly fitted or top-dose-only effect, or another doubt; inactive = no such curve, though single readings can be large; an effect the other way counts as inactive or inconclusive.

SMILES	TCR activator	BCR signal inh	a7 integrin act	Giardia killer
Cc1ccccc1NC(=O)c1ccc([N+](=O)[O-])o1	0.8%	?	-59.5%	?
COc1ccc(CC(=O)NCc2ccc3c(c2)CCN3C(=O)c2ccc(C)cc2)cc1OC	.	13.1%	.	.
Cc1nc2nc(SCC(=O)NCCCN3CCCC3)nn2c(C)c1Cc1ccccc1Cl	8.4%	-3.5%	-83.9%	-1.8
COc1ccccc1-n1cc2c([N+](=O)[O-])cc([N+](=O)[O-])cc2n1	-0.4%	-4.2%	-18.6%	-85.3*
CN(C)/C=N/c1nccc(-c2cccs2)n1	-1.4%	0.2%	8.91µM*	9.4
Cc1nc([N+](=O)[O-])cn1-c1nc2ccccn2c1[N+](=O)[O-]	-0.4%	1.4%	1.9%	-87.8*
N/C(=N\O)c1ccc([N+](=O)[O-])s1	0.7%	16.7%	7.6%	-88.2*
O=C(Nc1ccc(NC(=O)c2ccc([N+](=O)[O-])o2)cc1Cl)c1ccco1	-0.7%	-0.9%	?	-92.4*
Cc1ccc(-n2ncc3c(NCc4ccccc4)ncnc32)cc1C	.	11.7%	.	.
Cc1ccc(CN(Cc2cc3cc(C)ccc3[nH]c2=O)Cc2nnnn2Cc2ccccc2)cc1	.	.	.	-18.0
CC1(C)C2CCC1(C)C(NC(=O)COC(=O)c1ccc(S(C)(=O)=O)c([N+](=O)[O-])c1)C2 (stereo not drawn)	.	.	.	-3.4
Oc1ccc(Br)cc1C1C=C(c2ccc3c(c2)OCO3)NC(c2ccc(F)c(Br)c2)N1 (stereo not drawn)	.	.	.	-13.9
Cc1cccn2c(=O)c(C(=O)N3CCN(c4ccccc4)CC3)cnc12	.	-22.6%	.	.
O=C(Nc1ccccc1Cl)c1ccc([N+](=O)[O-])o1	-3.7%	-9.7%	-51.6%	-82.8*
Cc1c(NC(=O)c2ccc([N+](=O)[O-])o2)cccc1-c1nc2ncccc2o1	0.1%	?	-66.0%	-92.0*
CCN(CC)S(=O)(=O)c1ccc(/C=C/C(=O)OCC(=O)N(C)C)cc1	-18.0%	-0.5%	3.4%	-12.9
Cc1nnc(NC(=O)C2CCN(C(=O)c3ccsc3)CC2)s1	.	.	.	-15.8
C/C(CC(=O)Nc1ccc(Cl)c(C(F)(F)F)c1)=N\NC(=O)c1cnccn1	11.8%	?	4.47µM*	2.5
CC(=O)O[C@@H]1[C@@H](O)CN[C@@H]1Cc1ccccc1	.	.	.	-82.5*
Clc1ccc(C2=Nn3c(nnc3-c3cc(-c4ccccc4)n[nH]3)SC2)cc1	.	5.17µM*	-20.6%[7.66 µM]	-4.0
COc1ccc(-n2nc([N+](=O)[O-])c(=NCCC3=CCCCC3)n2O)cc1	.	-2.8%	-10.0%	-90.7*
S=C(NCCN1CCOCC1)N/N=C/c1c2ccccc2cc2ccccc12	0.2%	-9.8%	-8.6%	0.4
COc1ccc(-n2nc([N+](=O)[O-])c(=NCc3ccco3)n2O)cc1	0.0%	-0.2%	-49.2%	-4.5
COc1ccc(CC(=O)Nc2ncc([N+](=O)[O-])s2)cc1OC	2.5%	-9.9%	2.9%	-89.4*
COc1ccccc1C(=O)NCC(=O)N=Nc1c(O)n(C(C)C)c2ccccc12	-1.6%	-25.9%	11.2µM*	18.9
SMILES	TCR activator	BCR signal inh	a7 integrin act	Giardia killer
CCOC(=O)C(=O)N1CCC(Cc2ccccc2)CC1	-0.7%	-1.3%	24.6%	12.7
COc1ccc(-n2nc([N+](=O)[O-])c(=NC3CCN(Cc4ccccc4)CC3)n2O)cc1	4.4%	3.6%	0.0%	-81.8*
COc1ccc2ccccc2c1/C=N/NC(=S)NCCN1CCOCC1	3.5%	20µM*	7.2%	21.0
Cc1nc2ccccc2c(=O)n1/N=C/c1ccc(N(C)C)cc1	1.6%	-9.2%	0.8%	25.7
O=C(Oc1cccc2cccnc12)c1ccco1	-3.7%[46.1 µM]	23.1µM*	-37.8%	-9.2
O=C1c2oc3ccccc3c(=O)c2C(c2ccc(Br)cc2)N1c1ccccn1 (stereo not drawn)	.	7.8%	.	.
Cc1ccccc1C(=O)Nc1nnc(SC(C)C)s1	0.7%	?	10µM*	-11.9
Cc1cc(N2CCOCC2)nc2ccc(NC(=S)NCc3ccc4c(c3)OCO4)cc12	-5.9%	?	10µM*	7.5
CCc1ccc(N=c2c([N+](=O)[O-])nn(-c3ccccc3)n2O)cc1	-17.8%	11.0%	-34.0%	?
O=C(N=Nc1c(O)[nH]c2ccccc12)c1ccc2c(c1)OCO2	0.2%	?	-2.4%	-82.2*
CCc1ccc(NC(=O)CN2C(=O)c3ccccc3Sc3ccc(C(=O)N4CCCC4)cc32)cc1	.	6.9%	.	.
CC(OC(=O)c1ccc([N+](=O)[O-])s1)C(=O)NC1CCCCC1C (stereo not drawn)	.	0.5%	-11.4%	-86.4*
COCCN1C(=S)N[C@@H](c2ccccc2)C(C(=O)OC)=C1C	.	-15.3%	.	.
Cc1nc2c(cnn2-c2ccccc2)c(=O)n1/N=C/c1ccccc1	-56.6%	?	10µM*	21.5
Cc1ccc(CNC(=O)C(=O)Nc2c3c(nn2-c2ccc(F)cc2)CSC3)cc1	.	2.4%	.	.
CN(Cc1c(C(=O)N/N=C/c2cccc(F)c2)nnn1-c1nonc1N)c1ccccc1	11.2%	28.8%	5.62µM*	-12.6
O=C(NCC(c1ccco1)N1CCc2ccccc21)C(=O)Nc1ccc(F)cc1F (stereo not drawn)	2.2%	9.2µM*	-15.2%	2.2
CCOC(=O)c1c(S(=O)(=O)N2CCCC(C(=O)N(C)Cc3ccccc3)C2)c(C)n(C)c1C (stereo not drawn)	.	-1.0%	.	.
c1ccc(C2=Nn3c(nnc3-c3cc(-c4ccccc4)n[nH]3)SC2)cc1	0.6%	11.6µM*	8.5%	-3.0
O=C(COC(=O)c1ccc([N+](=O)[O-])o1)Nc1ccc(N2CCOCC2)cc1	-3.8%	1.1%	0.2%	-5.1
O=[N+]([O-])c1cccnc1Nc1ccc(Cl)cc1	.	.	-6.4%	.
Cc1ccc(CNc2ncnc(N)c2[N+](=O)[O-])cc1	-8.3%	-5.0%	10µM*	18.2
C[C@H]1CN([C@@H](C)CO)C(=O)CCCn2nncc2CO[C@H]1CN(C)C(=O)Nc1ccc2c(c1)OCO2	.	.	21.0%	.
COc1ccc2nc(C)cc(N/N=C/c3ccc(F)cc3)c2c1	-23.6%	?	-53.8%	-80.6*
CN(C#N)c1nccc(-c2cccs2)n1	2.8%	-18.8%	11.2µM*	-20.5
SMILES	TCR activator	BCR signal inh	a7 integrin act	Giardia killer
Cc1cc(-n2c(C)nc3ccccc3c2=O)ccc1NC(=O)c1cccc([N+](=O)[O-])c1C	.	-2.8%	.	.
O=C(CSc1nc(=O)n(CCN2CCOCC2)c2c1CCC2)Nc1ccc(F)cc1F	.	5.5%	.	.
OCC1OC(n2cnc3c(NC4CCCCC4)ncnc32)C(O)C1O (stereo not drawn)	5.8%	12.6µM*	-2.7%	5.8
COc1cc(NC(=O)CN(C)S(=O)(=O)c2ccc3c(c2)CC(C)N3C(C)=O)cc(OC)c1OC (stereo not drawn)	4.2%	-15.3%	10µM*	-15.8
Cc1cccc(C)c1Nc1ncnc(N)c1[N+](=O)[O-]	4.3%[46.1 µM]	-14.2%	-11.5%	-6.2
Cc1ccc(C(=O)n2c(N)nc3ccccc32)cc1	-4.9%	?	5.4%	-81.5*
COc1ccc(S(=O)(=O)N2CCCCC2)cc1NC(=O)c1ccc([N+](=O)[O-])o1	-2.4%	11.3%	-40.8%	-94.9*
